{"source": "PubChem BioAssay (NCI)", "note": "This is part of a sample that, as a whole, favours compounds with a hit. Of some 79,000 tested, about 15% had one in any assay. Active and inactive are the calls of the source. No stated cut-off is given here; in the data, active means growth inhibition above about 70%; inactive means the rest."}
{"test": "NCI Yeast Anticancer Drug Screen. Data for the bub3 strain (AID 167)", "conditions": "S. cerevisiae bub3 mutant strain, at 50.0 µM (retest, dose inferred, filed as 5.0), stronger effect = higher value", "in_short": "(§1)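 Screening used yeast with an engineered genetic alteration affecting cell cycle control. Compound-exposed cultures were compared with vehicle cultures, and reduced growth was taken as inhibition.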"}
{"compound": "Oc1cc(Cc2ccccc2)c(Cc2ccccc2)cc1O", "growth inhibition": "97% (active)"}
{"compound": "O=S1(=O)CCN(c2ccccc2CC(c2c[nH]c3ccccc23)c2c[nH]c3ccccc23)CC1", "growth inhibition": "89% (active)"}
{"compound": "CCCCCC(O)C(C)CO", "note": "(stereo not given)", "growth inhibition": "-1% (inactive)"}
{"compound": "Cc1cc(=O)c2cc(N=Cc3ccc([N+](=O)[O-])o3)ccc2o1", "growth inhibition": "6% (inactive)"}
{"compound": "CN(C)C(=S)/N=c1\\ssc(=S)n1Cc1ccco1", "growth inhibition": "-5% (inactive)"}
{"compound": "O=[N+]([O-])c1ccc2nc(Nc3ccccc3)c(Nc3ccccc3)nc2c1", "growth inhibition": "93% (active)"}
{"compound": "CC(=O)NC(CCC(=O)O)C(=O)O.[NH-]C1CCCCC1[NH-].[Pt+2]", "note": "(stereo not given)", "growth inhibition": "98% (active)"}
{"compound": "CC(=O)Oc1c2c(c(C)c3ccccc13)C(=O)c1cccnc1C2=O", "growth inhibition": "-1% (inactive)"}
{"compound": "C=C1C(=O)OC2C(C)C3C=CC(=O)[C@@]3(C)C(OC(=O)/C(C)=C/C)C1[C@@H]2OC(C)=O", "note": "(stereo not given in full)", "growth inhibition": "93% (active)"}
{"compound": "O=C(O)/C=C/c1ccc2c(c1)CC1(Cc3ccccc3C1)C2", "growth inhibition": "92% (active)"}
{"compound": "C(=C\\c1ccc(-[n+]2nc(-c3ccccc3)nn2-c2ccccc2)cc1)/c1ccccc1", "growth inhibition": "99% (active)"}
{"compound": "O=CC(O)C(O)C(O)C(O)C(=O)NCCCCCCCCCCCCNC(=O)C(O)C(O)C(O)C(O)C=O", "note": "(stereo not given)", "growth inhibition": "10% (inactive)"}
{"compound": "CCCCCCCCCCN(CCCCCCCCCC)CC(O)c1cc(-c2ccccc2)nc2ccccc12", "note": "(stereo not given)", "growth inhibition": "58% (inactive)"}
{"compound": "CC1(C)C(=O)C(C(Cl)(Cl)Cl)=C(Cl)C(=O)C1(Cl)Cl", "growth inhibition": "96% (active)"}
{"compound": "Cc1cccc2c1CC1(C2)Cc2c(C)cccc2C1=O", "note": "(stereo not given)", "growth inhibition": "92% (active)"}
{"compound": "Oc1c(Cl)cc(C(c2cc(Cl)c(O)c(Cl)c2)C(c2cc(Cl)c(O)c(Cl)c2)c2cc(Cl)c(O)c(Cl)c2)cc1Cl", "growth inhibition": "98% (active)"}
{"compound": "Cc1ccc(S(=O)(=O)NC(Cc2ccccc2)C(=O)CCl)cc1", "note": "(stereo not given)", "growth inhibition": "99% (active)"}
{"compound": "CCOC(=O)/C(C#N)=C/c1coc2cc(C)cc(C)c2c1=O", "growth inhibition": "93% (active)"}
{"compound": "CN(C)/N=C\\C1CC=CCC1", "note": "(stereo not given)", "growth inhibition": "-80% (inactive)"}
{"compound": "NCC(=O)N/N=C/c1ccc([N+](=O)[O-])o1", "growth inhibition": "11% (inactive)"}
{"compound": "CCc1cc(CC)c(-c2ccco2)c(COC(=O)NC)c1", "growth inhibition": "72% (active)"}
{"test": "NCI Yeast Anticancer Drug Screen. Data for the bub3 strain (AID 167)", "conditions": "S. cerevisiae bub3 mutant strain, at 50.0 µM, stronger effect = higher value", "in_short": "as §1"}
{"compound": "CCCCC#C[I+]c1ccccc1", "growth inhibition": "87.5% (active)"}
{"compound": "CCOC(=O)C1C(c2cccc(OC)c2O)c2cc3c(cc2OC1(C)N1CCCC1)OCO3", "note": "(stereo not given)", "growth inhibition": "24.9% (inactive)"}
{"compound": "Nc1ncnc2nn(C3OC(CO)C(O)C3O)nc12", "note": "(stereo not given)", "growth inhibition": "-70.4% (inactive)"}
{"compound": "Nc1nc(-c2ccc3c(c2)Sc2ccccc2O3)cs1", "growth inhibition": "86.7% (active)"}
{"compound": "O=C1C=CC(Nc2cccc([N+](=O)[O-])c2)C1Nc1cccc([N+](=O)[O-])c1", "note": "(stereo not given)", "growth inhibition": "90.7% (active)"}
{"compound": "O=C(CC(=O)c1ccccc1)CC(=O)c1ccccc1", "growth inhibition": "88.7% (active)"}
{"compound": "Fc1ccc(CSC(=S)Nc2ccc(Br)cc2)cc1", "growth inhibition": "71.1% (active)"}
{"compound": "Cc1cc([N+](=O)[O-])c2nnnn2c1", "growth inhibition": "22.4% (inactive)"}
{"compound": "CN(c1ccc(C(N)=O)cc1)c1c(O)c2ccccc2[nH]c1=O", "growth inhibition": "23.5% (inactive)"}
{"compound": "O=C(/C=C\\c1cccc2ccccc12)c1ccccn1", "growth inhibition": "97% (active)"}
{"compound": "COc1ccc2c(c1)CCc1c(CO)c(COC(=O)NC(C)C)n(C)c1-2", "growth inhibition": "79.3% (active)"}
{"compound": "O=C1CC(O)CC(=O)C1=C(O)CCCCCCCCCCc1ccccc1", "note": "(stereo not given)", "growth inhibition": "85.7% (active)"}
{"compound": "CC1CCN(CCCOC(=O)c2ccccc2)CC1", "growth inhibition": "63.2% (inactive)"}
{"compound": "Cc1ccc(S(=O)(=O)OC2COC3C(OS(=O)(=O)c4ccc(C)cc4)COC23)cc1", "note": "(stereo not given)", "growth inhibition": "96.6% (active)"}
{"compound": "Cc1nn(C(=S)S)c(C)c1N=Nc1cccc(F)c1", "growth inhibition": "72.5% (active)"}
{"compound": "O=C1C(=Cc2ccccc2O)N=C(c2ccccc2)N1n1c(-c2ccccc2)nc2ccccc2c1=O", "growth inhibition": "80.2% (active)"}
{"compound": "O=C1/C(=C/c2ccccc2)CNC/C1=C\\c1ccccc1", "growth inhibition": "94.2% (active)"}
{"compound": "Cc1cc(Br)c(P(=O)(O)O)cc1[N+](=O)[O-]", "growth inhibition": "4.4% (inactive)"}
{"compound": "Oc1cc(Cc2ccccc2)c(Cc2ccccc2)cc1O", "growth inhibition": "91.5% (active)"}
{"compound": "O=S1(=O)CCN(c2ccccc2CC(c2c[nH]c3ccccc23)c2c[nH]c3ccccc23)CC1", "growth inhibition": "90.6% (active)"}
{"compound": "CCCCCC(O)C(C)CO", "note": "(stereo not given)", "growth inhibition": "0.9% (inactive)"}
{"compound": "Cc1cc(=O)c2cc(N=Cc3ccc([N+](=O)[O-])o3)ccc2o1", "growth inhibition": "6.1% (inactive)"}
{"compound": "CN(C)C(=S)/N=c1\\ssc(=S)n1Cc1ccco1", "growth inhibition": "47.3% (inactive)"}
{"compound": "O=[N+]([O-])c1ccc2nc(Nc3ccccc3)c(Nc3ccccc3)nc2c1", "growth inhibition": "72.2% (active)"}
{"compound": "CC(=O)NC(CCC(=O)O)C(=O)O.[NH-]C1CCCCC1[NH-].[Pt+2]", "note": "(stereo not given)", "growth inhibition": "99% (active)"}
{"compound": "CC(=O)Oc1c2c(c(C)c3ccccc13)C(=O)c1cccnc1C2=O", "growth inhibition": "98.2% (active)"}
{"compound": "C=C1C(=O)OC2C(C)C3C=CC(=O)[C@@]3(C)C(OC(=O)/C(C)=C/C)C1[C@@H]2OC(C)=O", "note": "(stereo not given in full)", "growth inhibition": "89.5% (active)"}
{"compound": "O=C(O)/C=C/c1ccc2c(c1)CC1(Cc3ccccc3C1)C2", "growth inhibition": "78.5% (active)"}
{"compound": "C(=C\\c1ccc(-[n+]2nc(-c3ccccc3)nn2-c2ccccc2)cc1)/c1ccccc1", "growth inhibition": "92.3% (active)"}
{"compound": "O=CC(O)C(O)C(O)C(O)C(=O)NCCCCCCCCCCCCNC(=O)C(O)C(O)C(O)C(O)C=O", "note": "(stereo not given)", "growth inhibition": "-6.7% (inactive)"}
{"compound": "CCCCCCCCCCN(CCCCCCCCCC)CC(O)c1cc(-c2ccccc2)nc2ccccc12", "note": "(stereo not given)", "growth inhibition": "26.9% (inactive)"}
{"compound": "CC1(C)C(=O)C(C(Cl)(Cl)Cl)=C(Cl)C(=O)C1(Cl)Cl", "growth inhibition": "51.1% (inactive)"}
{"compound": "Cc1cccc2c1CC1(C2)Cc2c(C)cccc2C1=O", "note": "(stereo not given)", "growth inhibition": "70% (active)"}
{"compound": "Oc1c(Cl)cc(C(c2cc(Cl)c(O)c(Cl)c2)C(c2cc(Cl)c(O)c(Cl)c2)c2cc(Cl)c(O)c(Cl)c2)cc1Cl", "growth inhibition": "93.9% (active)"}
{"compound": "Cc1ccc(S(=O)(=O)NC(Cc2ccccc2)C(=O)CCl)cc1", "note": "(stereo not given)", "growth inhibition": "84.5% (active)"}
{"compound": "CCOC(=O)/C(C#N)=C/c1coc2cc(C)cc(C)c2c1=O", "growth inhibition": "83% (active)"}
{"compound": "CN(C)/N=C\\C1CC=CCC1", "note": "(stereo not given)", "growth inhibition": "21.8% (inactive)"}
{"compound": "NCC(=O)N/N=C/c1ccc([N+](=O)[O-])o1", "growth inhibition": "37.2% (inactive)"}
{"compound": "CCc1cc(CC)c(-c2ccco2)c(COC(=O)NC)c1", "growth inhibition": "96% (active)"}
